M1 antag – human M1 muscarinic receptor antagonists, primary screen, CHO-K1 cells, Fluo-8 calcium fluorescence, 1536-well; CHO-K1 hM1, ACh EC80 antagonist; hit rate 1.3% among 360,000; inhibition, % at 3 µM; AID 588852, 2011; Muscarinic acetylcholine receptor M1 (Homo sapiens), P11229;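 active means percent inhibition above its own plate's cutoff, namely the mean of that plate's compound wells plus 3 SD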;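 further: peak over basal fluorescence ratio during 140 s after agonist addition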
CHRM4 antagonist – human M4 muscarinic receptor antagonists, primary screen, CHO cells, Fluo-8 calcium fluorescence; Muscarinic acetylcholine receptor M4 (Homo sapiens), P08173; CHO-hM4 cells, ACh EC80; inhibition, % at 3 µM; hit rate 0.73% among 360,000; AID 624125, 2012;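 active means inhibition above its plate's cutoff, the mean inhibition of sample wells plus 3 SD, cut at about 27% in these data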
Target sequence (P08173 whole entry, looked up): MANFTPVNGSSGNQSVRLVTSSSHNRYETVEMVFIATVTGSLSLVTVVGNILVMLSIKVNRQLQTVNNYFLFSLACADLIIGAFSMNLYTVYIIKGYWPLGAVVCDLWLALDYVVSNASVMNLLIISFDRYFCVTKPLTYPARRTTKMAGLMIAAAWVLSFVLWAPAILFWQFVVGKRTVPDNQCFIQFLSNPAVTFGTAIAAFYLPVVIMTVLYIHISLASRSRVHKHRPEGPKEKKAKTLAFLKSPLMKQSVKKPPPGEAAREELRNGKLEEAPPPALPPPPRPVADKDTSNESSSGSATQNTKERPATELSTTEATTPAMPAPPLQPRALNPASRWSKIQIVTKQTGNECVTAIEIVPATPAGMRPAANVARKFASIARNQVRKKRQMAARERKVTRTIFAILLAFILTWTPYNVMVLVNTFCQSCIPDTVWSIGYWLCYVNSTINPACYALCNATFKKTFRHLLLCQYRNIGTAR
CHRM1 agonist – human M1 muscarinic receptor agonists, primary screen, Fluo-8 calcium fluorescence, CHO-K1 cells, HTS. activation, % at 3 µM. AID 588814, 2011. hit rate 0.33% among 360,000. CHO-K1 hM1, agonist mode; 0% DMSO, 100% acetylcholine EC100;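 active means activation above the run's mean compound activation plus 3 SD, cut at about 16% in these data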;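 further: peak over basal fluorescence ratio within a 140 s kinetic read after compound addition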
M1 PAM – human M1 muscarinic receptor positive allosteric modulators, primary screen, CHO-K1 cells, Fluo-8 calcium fluorescence, 1536-well. CHO-K1 hM1, ACh EC20; 0% = ACh EC20, 100% = maximal ACh. activation, % at 3 µM. hit rate 0.088% among 360,000. Muscarinic acetylcholine receptor M1 (Homo sapiens), P11229; in the data active means activation above about 19%, passing the limit was not always enough
CHRM4 PAM – human M4 muscarinic receptor positive allosteric modulators, primary screen, CHO-K1 cells, Fluo-8 calcium fluorescence; CHO-K1 hM4/Gqi5, ACh EC20; 0% = ACh EC20, 100% = maximal ACh; activation, % at 3 µM; hit rate 0.4% among 360,000; AID 624126, 2012;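 active means activation above its plate's cutoff, the mean activation of sample wells plus 3 SD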
M4 ag – human M4 muscarinic receptor agonists, primary screen, CHO-K1 cells, Fluo-8 calcium fluorescence | activation, % at 3 µM | AID 624127, 2012 | Muscarinic acetylcholine receptor M4 (Homo sapiens), P08173 | hit rate 0.14% among 360,000 | CHO-K1 hM4/Gqi5; vehicle 0%, full acetylcholine response 100%;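 active means activation above the run mean over all test wells plus 3 SD, cut at about 32% in these data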;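 further: peak over basal fluorescence ratio per well then scaled between controls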
A number is an active result. Shown are actives, neighbours in structure and some others; about 2.2% of the full set was active somewhere.

How did CCOC(=O)Nc1ccc2c(c1)N(C(=O)OC)c1ccccc1CC2 do in these assays?
M1 antag: inactive; CHRM4 antagonist: inactive; CHRM1 agonist: inactive; M1 PAM: inactive; CHRM4 PAM: inactive; M4 ag: inactive

How did O=C1CCCC2=C1C(c1ccncc1)c1c(nc(SCc3ccccc3)[nH]c1=O)N2 (configuration not stated) do in these assays?
M1 antag: inactive; CHRM4 antagonist: inactive; CHRM1 agonist: inactive; M1 PAM: inactive; CHRM4 PAM: inactive; M4 ag: inactive

Results for O=C(CSc1ccc2nnc(-c3cccc(F)c3)n2n1)N1CCCc2ccccc21 ?
M1 antag: inactive; CHRM4 antagonist: inactive; CHRM1 agonist: inactive; M1 PAM: inactive; CHRM4 PAM: inactive; M4 ag: inactive

How did CN(CC(=O)Nc1ccccc1Br)C(=O)c1ccccc1OCc1ccc(Cl)cc1 do in these assays?
M1 antag: inactive; CHRM4 antagonist: inactive; CHRM1 agonist: inactive; M1 PAM: inactive; CHRM4 PAM: inactive; M4 ag: inactive

How did Cc1[nH]nc(SCC(=O)NC(C)c2ccccc2)c1[N+](=O)[O-] (configuration not stated) do in these assays?
M1 antag: inactive; CHRM4 antagonist: inactive; CHRM1 agonist: inactive; M1 PAM: inactive; CHRM4 PAM: inactive; M4 ag: inactive

What do the screens show for `O=C(Cc1ccccc1Cl)c1ccccc1`?
M1 antag: inactive; CHRM4 antagonist: inactive; CHRM1 agonist: inactive; M1 PAM: 32; CHRM4 PAM: 27; M4 ag: inactive

Results for c1ccc(-c2nn3nnnc3c3ccccc23)cc1 ?
M1 antag: inactive; CHRM4 antagonist: inactive; CHRM1 agonist: inactive; M1 PAM: inactive; CHRM4 PAM: inactive; M4 ag: inactive

What do the screens show for `COc1ccccc1CNc1nc(NCc2cccc(OC)c2OC)c2sccc2n1`?
M1 antag: inactive; CHRM4 antagonist: inactive; CHRM1 agonist: inactive; M1 PAM: inactive; CHRM4 PAM: inactive; M4 ag: inactive

What do the screens show for `O=C(CCN1CCN(Cc2ccccc2)CC1)Nc1ccc(OCc2ccccc2)cc1`?
M1 antag: 24.4; CHRM4 antagonist: 54.5; CHRM1 agonist: inactive; M1 PAM: inactive; CHRM4 PAM: inactive; M4 ag: inactive

Results for COCCCNC(=O)CN(c1ccc(Cl)c(Cl)c1)S(C)(=O)=O ?
M1 antag: inactive; CHRM4 antagonist: inactive; CHRM1 agonist: inactive; M1 PAM: inactive; CHRM4 PAM: inactive; M4 ag: inactive

What do the screens show for `CC(C)(C)c1ccc(S(=O)(=O)Nc2ccc(Cc3ccncc3)cc2)cc1`?
M1 antag: 62; CHRM4 antagonist: inactive; CHRM1 agonist: inactive; M1 PAM: inactive; CHRM4 PAM: inactive; M4 ag: inactive

Results for CCc1ccc(NC(=O)C(=O)NCCN2CCN(Cc3ccc([N+](=O)[O-])cc3)CC2)cc1 ?
M1 antag: inactive; CHRM4 antagonist: inactive; CHRM1 agonist: inactive; M1 PAM: inactive; CHRM4 PAM: inactive; M4 ag: inactive

What do the screens show for `CC1CC1c1ccc(/C=C(\C#N)C(=O)Nc2ccc(Cl)cc2Cl)o1` (configuration not stated)?
M1 antag: inactive; CHRM4 antagonist: inactive; CHRM1 agonist: inactive; M1 PAM: inactive; CHRM4 PAM: inactive; M4 ag: inactive

Results for Cc1ccc(CNC(=O)CSc2nnc(CNC(=O)c3ccccc3)o2)cc1 ?
M1 antag: inactive; CHRM4 antagonist: inactive; CHRM1 agonist: inactive; M1 PAM: inactive; CHRM4 PAM: 22.9; M4 ag: inactive

Results for O=C1C(NS(=O)(=O)c2cccs2)=C(N2CCN(Cc3ccccc3)CC2)C(=O)c2ccccc21 ?
M1 antag: 30.6; CHRM4 antagonist: inactive; CHRM1 agonist: inactive; M1 PAM: inactive; CHRM4 PAM: inactive; M4 ag: inactive

What do the screens show for `CCOC(=O)Nc1ccc2c(c1)N(C(=O)CCN(C)C)c1ccccc1S2`?
M1 antag: 51; CHRM4 antagonist: inactive; CHRM1 agonist: inactive; M1 PAM: inactive; CHRM4 PAM: inactive; M4 ag: inactive

Results for Cc1c(Cl)cccc1NC(=S)NC1CCN(Cc2ccccc2)CC1 ?
M1 antag: inactive; CHRM4 antagonist: inactive; CHRM1 agonist: inactive; M1 PAM: inactive; CHRM4 PAM: inactive; M4 ag: inactive

Results for COc1ccc(NC(=O)C2(C)CCCN(C(C)C)C2)cc1OC (configuration not stated) ?
M1 antag: inactive; CHRM4 antagonist: inactive; CHRM1 agonist: inactive; M1 PAM: 34; CHRM4 PAM: inactive; M4 ag: inactive

Results for COc1ccc(-c2csc(NC(C)=O)n2)cc1OC ?
M1 antag: inactive; CHRM4 antagonist: inactive; CHRM1 agonist: inactive; M1 PAM: inactive; CHRM4 PAM: inactive; M4 ag: inactive

How did O=C1C2CCCCC2C(=O)N1c1nccs1 (configuration not stated) do in these assays?
M1 antag: inactive; CHRM4 antagonist: inactive; CHRM1 agonist: inactive; M1 PAM: inactive; CHRM4 PAM: inactive; M4 ag: inactive

How did FC(F)(F)c1cccc(CNC(=S)Nc2ccccc2)c1 do in these assays?
M1 antag: inactive; CHRM4 antagonist: inactive; CHRM1 agonist: inactive; M1 PAM: inactive; CHRM4 PAM: inactive; M4 ag: inactive

How did C#CCOCCOCCOCCNc1nc(N2CCN(C(=O)CCCCCCCCCCNC(=O)[C@H]([C@@H](C)CC)n3cc(CCCCCN)nn3)CC2)nc(N2CCN(C(=O)CCCCCCCCCCNC(=O)[C@H](CCCCN)n3cc(CCCC(=O)O)nn3)CC2)n1 do in these assays?
M1 antag: inactive; CHRM4 antagonist: inactive; CHRM1 agonist: 18.2; M1 PAM: inactive; CHRM4 PAM: inactive; M4 ag: inactive

How did Cn1nc(C(C)(C)C)cc1C(=O)NCc1cc(F)cc2c1OCOC2 do in these assays?
M1 antag: 40.9; CHRM4 antagonist: inactive; CHRM1 agonist: inactive; M1 PAM: inactive; CHRM4 PAM: inactive; M4 ag: inactive

Results for COc1ccc(C(=O)C2CCCN(C(=O)Cn3nc(C)nc3C)C2)cc1F (configuration not stated) ?
M1 antag: inactive; CHRM4 antagonist: inactive; CHRM1 agonist: inactive; M1 PAM: inactive; CHRM4 PAM: inactive; M4 ag: inactive

Results for Cc1ccc(-n2c(-c3ccc(Br)cc3)c[n+]3c2CCc2ccc4cccnc4c2-3)cc1 ?
M1 antag: 90.9; CHRM4 antagonist: 41.2; CHRM1 agonist: inactive; M1 PAM: inactive; CHRM4 PAM: inactive; M4 ag: inactive

Results for N#Cc1ccc(NC(=O)Nc2ccc(Cl)cc2)cc1 ?
M1 antag: 32; CHRM4 antagonist: inactive; CHRM1 agonist: inactive; M1 PAM: inactive; CHRM4 PAM: inactive; M4 ag: inactive

Source: PubChem BioAssay (The Scripps Research Institute Molecular Screening Center)
